Assay results as given in the supplement of paper PMC13380429.

Tested on: Vero E6 infected with SARS-CoV-2
Experiment: inhibition of SARS-CoV-2 cytopathic effect; higher = more antiviral protection, active = above 15
Details: 48 h

Measured: inhibition of SARS-CoV-2 cytopathic effect

Cc1nn(C)c2c1C(c1cccc(Cl)c1)=NCCN2 [zometapine]
inactive: 1 nM -1.8% | 8.33 nM -1.16% | 100 nM 1.14% | 833.33 nM -0.92% | 10000 nM -4.7%

CC(COc1ccccc1Cc1ccccc1)N1CCCCC1 (stereo not given) [benproperine]
inactive: 1 nM -1.82% | 8.33 nM 0.63% | 100 nM -0.71% | 833.33 nM -3.69% | 10000 nM -3.54%

CN1CCC[C@@H]1CCSc1ccc(O)cc1
inactive: 1 nM 0.25% | 8.33 nM 0.01% | 100 nM 0.07% | 833.33 nM -1.07% | 10000 nM -3.04%

NC1=N[C@@]2(c3cc(NC(=O)c4ccc(F)cn4)ccc3F)COC[C@H]2CS1
inactive: 1 nM -3.54% | 8.33 nM -0.32% | 100 nM -4.37% | 833.33 nM -2.3% | 10000 nM -4.47%

NCCc1cc(O)c(O)cc1O [oxidopamine]
inactive: 1 nM -2.92% | 8.33 nM 0.45% | 100 nM -2.01% | 833.33 nM -2.87% | 10000 nM -3.37%

O=C(O)[C@H](O)c1ccccc1 [mandelic-acid]
inactive: 1 nM -0.12% | 8.33 nM 3.41% | 100 nM 3.65% | 833.33 nM 2.65% | 10000 nM -2.37%

O=C(/C=C/N1C[C@H]2C[C@@H]1CN2c1ccccn1)c1ccccc1O
inactive: 1 nM -0.57% | 8.33 nM -1.55% | 100 nM -0.95% | 833.33 nM -5.12% | 10000 nM -2.56%

CN1CCN2c3c(cccc31)[C@@H]1CN(CCCC(=O)c3ccc(F)cc3)CC[C@@H]12 [lumateperone]
inactive: 1 nM -2.67% | 8.33 nM 2.96% | 100 nM 2.88% | 833.33 nM 2.75% | 10000 nM 2.86%

CCCCCCCCCCCCCCC[C@@H](O)[C@@H](N)CO [safingol]
inactive: 1 nM 3.01% | 8.33 nM 0.67% | 100 nM 1.42% | 833.33 nM 2.02% | 10000 nM -4.84%

CC[C@H]1OC(=O)[C@H](C)[C@@H](O[C@H]2C[C@@](C)(OC)[C@@H](O)[C@H](C)O2)[C@H](C)[C@@H](O[C@@H]2O[C@H](C)C[C@H](N(C)C)[C@H]2O)[C@](C)(OC)C[C@@H](C)C(=O)[C@H](C)[C@@H](O)[C@]1(C)O [clarithromycin]
inactive: 1 nM -4.37% | 8.33 nM -0.55% | 100 nM 2.36% | 833.33 nM 1.42% | 10000 nM -3%

COc1ccc2c(c1)/C(=C/c1cnc[nH]1)C(=O)N2
inactive: 1 nM 0.21% | 8.33 nM -1.7% | 100 nM -1.87% | 833.33 nM 4.89% | 10000 nM 6.28%

CCCCCCCCCC(=O)OC1(c2ccc(Cl)cc2)CCN(CCCC(=O)c2ccc(F)cc2)CC1 [haloperidol-decanoate]
inactive: 1 nM 0.13% | 8.33 nM 0.37% | 100 nM -2.1% | 833.33 nM -0.9% | 10000 nM -1.91%

NC(=O)NCCN1CCN(c2cccc(C(F)(F)F)c2)CC1 [fluprazine]
inactive: 1 nM 1.46% | 8.33 nM 1.13% | 100 nM -1.67% | 833.33 nM -1.94% | 10000 nM -2.06%

CC[C@@H](CO)NC(=O)[C@@H]1C=C2c3cccc4[nH]cc(c34)C[C@H]2N(C)C1 [methylergometrine]
inactive: 1 nM -0.77% | 8.33 nM 0.44% | 100 nM -0.17% | 833.33 nM 0.13% | 10000 nM 0%

O[C@H]1[C@H](O)[C@@H](O)CN2CC[C@H](O)[C@H]12 [castanospermine]
inactive: 1 nM 0.15% | 8.33 nM 1.99% | 100 nM 1.25% | 833.33 nM 1.7% | 10000 nM 2.28%

CC1(C)CCC(C)(C)c2cc(NC(=O)c3ccc(C(=O)O)cc3)ccc21 [tamibarotene]
inactive: 1 nM 4.56% | 8.33 nM 1.67% | 100 nM 1.5% | 833.33 nM 0.87% | 10000 nM 0.68%

CCOC(=O)[C@@H](N)CCC(=O)N[C@@H](CSCc1ccccc1)C(=O)N[C@@H](C(=O)OCC)c1ccccc1 [ezatiostat]
inactive: 1 nM -0.49% | 8.33 nM 0.28% | 100 nM 1.7% | 833.33 nM 2.71% | 10000 nM 0.41%

CC(=O)N(CC(C)C(=O)O)c1c(I)cc(I)c(N)c1I (stereo not given) [iocetamic-acid]
inactive: 1 nM -1.3% | 8.33 nM 1.93% | 100 nM 1.81% | 833.33 nM 0.62% | 10000 nM 3.4%

CC(=O)N1CCN(c2ccc(OC[C@@H]3CO[C@@](Cn4ccnc4)(c4ccc(Cl)cc4Cl)O3)cc2)CC1 (racemic) [ketoconazole]
inactive: 1 nM -0.87% | 8.33 nM -0.69% | 100 nM -1.88% | 833.33 nM 0.35% | 10000 nM 1.61%
